The record followed here is PubChem BioAssay (Tox21).

Inconclusive results are not listed. A call without a number means that no potency is given here. Active and inactive are the calls of the source. The call rests on the fitted dose curve; in most records, active means well fitted cell-killing curve with a large enough effect in the repeat runs; inconclusive means weak or mixed curves, or effect the other way; inactive means flat fitted curve, though single readings scatter.
Potency means the concentration at half of the fitted maximal effect.

This test in a line: qHTS assay to identify small molecule agonists of the constitutive androstane receptor (CAR) signaling pathway - cell viability counter screen (AID 1224836). Further: nearly all actives have a fitted effect of over 45% in size. As to conditions: HepG2-CYP2B6-hCAR viability, CellTiter-Fluor, 23 h, PK11195 added to every well; series mostly up to 92.4 µM. Summed up: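 Fluorescence from CellTiter-Fluor indicates live cells after 23 h exposure. The human hepatoma line expresses hCAR and a CYP2B6-2.2kb reporter. Incubation medium contains 0.75 uM PK11195 (final).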
As for `COc1ccc2nc(N)sc2c1`, the Potency result was “inactive”.
Regarding `C[C@]12C=CC(=O)C=C1CC[C@H]1[C@@H]3C[C@@H](O)[C@](O)(C(=O)CO)[C@@]3(C)C[C@H](O)[C@@]12F`, the Potency result was “inactive”.
With `C[N+](C)(C)CCO`, the Potency result was “inactive”.
The result for `c1ccc2c(c1)ccc1ncccc12` reads “inactive”; that for `Cc1ccc2c(c1)C(=O)OC2=O`, “inactive”.
For `c1ccc2cc3ccccc3cc2c1`, the Potency result was “inactive”.
`CNC[C@H](O)c1ccc(O)c(O)c1`: the Potency result was “inactive”.
The same measure for `C=CCOC(=O)C(=C)C`: “inactive”.
The result for `C=C1C[C@H]2[C@@H]3C=C(C)C4=CC(=O)CC[C@]4(C)[C@H]3CC[C@]2(C)[C@@]1(OC(C)=O)C(C)=O` reads “inactive”.
The result for `CCCCCC1C(=O)CCC1CC(=O)OC` (stereo not drawn) reads “inactive”; that for `CC(=O)O[C@]1(C(C)=O)CC[C@H]2[C@@H]3C=C(Cl)C4=CC(=O)CC[C@]4(C)[C@H]3CC[C@@]21C`, “inactive”.
With `CC(=O)Nc1ccc2c(c1)Cc1cc(NC(C)=O)ccc1-2`, the Potency entry was “inactive”.
For the compound `Nc1ccc2c(c1)C(=O)c1ccccc1C2=O`, the Potency result was “inactive”.
With `O=C(O)c1cc(=O)[nH]c(=O)[nH]1`, the Potency entry was “inactive”.
The same measure for `C[C@]12CC[C@@H]3c4ccc(O)cc4CC[C@H]3[C@@H]1CC[C@H]2O`: “inactive”; for `IC(I)I`: “inactive”; for `O=C1OC2(c3ccccc31)c1cc(I)c(O)c(I)c1Oc1c2cc(I)c(O)c1I`: 15.5 µM (active) [middle of 4 runs].
The same measure for `Oc1c(Cl)ccc(Cl)c1Cl`: “inactive”; for `Nc1cc(Cl)c(N)c(Cl)c1`: “inactive”; for `OC[C@@H](O)[C@@H](O[C@@H]1O[C@H](CO)[C@H](O)[C@H](O)[C@H]1O)[C@H](O)[C@@H](O)CO`: “inactive”.
In the case of `C[C@]12CC[C@@H]3c4ccc(O)cc4CC[C@H]3[C@@H]1CC[C@@H]2O`, the Potency result is “inactive”.
The same measure for `C=CC(C)(O)CCC=C(C)C` (stereo not drawn): “inactive”; for `C=C[C@@]1(C)CC(=O)[C@]2(O)[C@@]3(C)[C@@H](O)CCC(C)(C)[C@@H]3[C@H](O)[C@H](OC(C)=O)[C@@]2(C)O1`: “inactive”.
Take `c1ccc2c(c1)ccc1cc3c(ccc4ccccc43)cc12`: the Potency result was “inactive”.
Consider `C=C[Si](OCCOC)(OCCOC)OCCOC`, for which the Potency entry was “inactive”.
In the case of `C=CCNCC=C`, the Potency entry is “inactive”.
For `c1ccc2c(c1)[nH]c1ccccc12`, the Potency result was “inactive”.
`Clc1ccc(Sc2cc(Cl)c(Cl)cc2Cl)cc1`: the Potency entry is “inactive”.
The same measure for `C1CN(SSN2CCOCC2)CCO1`: “inactive”; for `CC(=O)OC(C)C`: “inactive”.
Take `O=C(O)CCCCCCCCCCCC(=O)O`: the Potency result was “inactive”.
As to `[O-]/[N+](=N\O)c1ccccc1`, the Potency entry is “inactive”.
The same measure for `NC[C@H](O)c1ccc(O)c(O)c1`: “inactive”; for `COc1ccc(-c2coc3cc(O)cc(O)c3c2=O)cc1`: “inactive”; for `OC[C@H]1O[C@@H]2O[C@H]3[C@H](O)[C@@H](O)[C@@H](O[C@H]4[C@H](O)[C@@H](O)[C@@H](O[C@H]5[C@H](O)[C@@H](O)[C@@H](O[C@H]6[C@H](O)[C@@H](O)[C@@H](O[C@H]7[C@H](O)[C@@H](O)[C@@H](O[C@H]1[C@H](O)[C@H]2O)O[C@@H]7CO)O[C@@H]6CO)O[C@@H]5CO)O[C@@H]4CO)O[C@@H]3CO`: “inactive”.
The same measure for `CC(C)[N+](C)(CCOC(=O)C1c2ccccc2Oc2ccccc21)C(C)C`: “inactive”; for `Nc1ccc(N)c(Cl)c1`: “inactive”; for `Nc1ccc2c(O)cc(S(=O)(=O)O)cc2c1`: 21.7 µM (active).
